Here are results for 29 molecules from PubChem BioAssay.

Calls of active or inactive are those of the source. How the calls were made is not given here.

This experiment relates to Aerobactin synthetase IucA (Klebsiella pneumoniae hvKP1). The experiment can be described thus: IucA enzyme inhibition, primary screen, biochemical, Spectrum library (AID 1346200).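 Further: 100% = wells without compound and 0% = wells lacking enzyme.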 The following applies: malachite green pyrophosphate, A620, at 8 µM, hits give low values.
`CC(=O)OC/C=C(C)/C=C/C=C(C)/C=C/C1=C(C)CCCC1(C)C`: the activity remaining was 92.2% (inactive).

`CC(C)=CC1C(CO)C1(C)C` (centres undefined): the activity remaining is 86.3% (inactive). To `C[C@@H]1CC[C@@]23CCC4(C)[C@@](C=CC5[C@@]6(C)CC[C@H](O)C(C)(C)C6CC[C@]54C)(OC2=O)C3[C@H]1C` (some centres undefined) belongs 99.4% (inactive); to `CC1OC(O[C@H]2/C=C/C=C/C=C/C=C/C=C/C=C/C=C/[C@H](C)[C@@H](O)[C@@H](C)[C@H](C)OC(=O)CC(O)CC(O)CCC(O)C(O)CC(O)CC3(O)C[C@H](O)C(C(=O)O)C(C2)O3)C(O)[C@H](N)C1O` (some centres undefined), 89.3% (inactive). For the molecule `O=C(/C=C/c1ccccc1)c1ccc(O)cc1`, the activity remaining was 95.4% (inactive). With `CCCCC(=O)Oc1ccccc1C(=O)O`, the activity remaining is 85.8% (inactive). With `CC1(C)S[C@@H]2[C@H](NC(=O)[C@H](NC(=O)N3CCNC3=O)c3ccccc3)C(=O)N2C1C(=O)O` (some centres undefined) the figure was 95.7% (inactive). For the molecule `CC(=O)N[C@@H](Cc1c[nH]c2ccccc12)C(N)=O`, the activity remaining is 122% (inactive). With `CC(C)CCCC(C)C1CCC2C3=CC[C@H]4C[C@@H](O)CC[C@]4(C)C3CC[C@@]21C` (some centres undefined), the activity remaining was 114% (inactive).

Turning to `Oc1ccc(Cl)c2cccnc12`, the activity remaining was 121% (inactive).

Consider `COc1ccc2c(c1)OCC(Cc1ccc(OC)c(OC)c1)C2=O` (centres undefined), for which the activity remaining was 95.4% (inactive). With `C[N+](C)(C)CC(O)CC(=O)O` (centres undefined) the figure was 99.1% (inactive); with `CCC(=O)O[C@H](CC(=O)O)C[N+](C)(C)C`, 107% (inactive); with `COc1cc2c(cc1OC)C(=O)OC2`, 110% (inactive). Consider `CC(=O)Oc1ccc2c(c1)CCC1C2CC[C@@]2(C)C1CC[C@@H]2OC(C)=O` (some centres undefined), for which the activity remaining was 120% (inactive).

On to `C=C1CCC(C2CC(=O)OC2=O)C(=O)CCC2C1CC2(C)C` (centres undefined), for which the activity remaining was 111% (inactive). On to `COc1ccc2ccc(=O)oc2c1`, for which the activity remaining was 114% (inactive). With `C=CCCCCCCCCCCCC(O)CC(O)CO` (centres undefined) the figure was 76.1% (inactive); with `CC(=O)O[C@H]1C[C@@H](OC(C)=O)C(C)(C)C2CC(=O)[C@]3(C)C(CC[C@@]4(C)[C@H](C(=O)O)OC(=O)C5OC543)[C@]21C` (some centres undefined), 122% (inactive). Turning to `CC(N)CCCC(C)(C)O` (centres undefined), the activity remaining was 123% (inactive). With `COC(=O)c1c(C)c2c(c(C)c1O)OC(=O)c1c(C)c(Cl)c(O)c(Cl)c1O2` the figure was 111% (inactive).

With `O=C(CCBr)N1CCN(C(=O)CCBr)CC1`, the activity remaining was 107% (inactive). With `COc1ccc(CCN2CCC(Nc3nc4ccccc4n3Cc3ccc(F)cc3)CC2)cc1` the figure was 124% (inactive); with `COC(=O)[C@@H]1C(O)CC[C@H]2CN3CCc4c([nH]c5ccccc45)[C@@H]3C[C@@H]21` (some centres undefined), 96.8% (inactive). With `CN1CCN(CCC=C2c3ccccc3Sc3ccc(S(=O)(=O)N(C)C)cc32)CC1` the figure was 116% (inactive). For the molecule `CCCCC(=O)O[C@]1(C(=O)CO)CCC2C3CCC4=CC(=O)CC[C@]4(C)C3[C@@H](O)C[C@@]21C` (some centres undefined), the activity remaining is 111% (inactive). With `CC1NC(=O)NC1=O` (centres undefined) the figure was 97.3% (inactive). Consider `CC(=O)Oc1cccc(C(=O)O)c1OC(C)=O`, for which the activity remaining is 120% (inactive). To `CC(C)(C)NC[C@@H](O)COc1nsnc1N1CCOCC1` belongs 99.4% (inactive).
